USP30 inh = blocks human USP30 ubiquitin-rhodamine cleavage | purified USP30, Ub-rhodamine cleavage fluorescence | inhibition, % at 25 µM | 5.3% of 47,000 active | Q70CQ3 | AID 1645860
USP10 inh = inhibitors of human USP10 deubiquitinase | Q14694 | purified USP10, Ub-rhodamine fluorescence, 60 min | inhibition, % at 20 µM | 1.1% of 47,000 active | AID 1645856
USP8 inh = blocks human USP8 ubiquitin-rhodamine cleavage | purified USP8, Ub-rhodamine cleavage fluorescence, 30 min | P40818 | inhibition, % at 20 µM | AID 1645853 | 4.2% of 47,000 active
Target sequence (P40818 whole entry, looked up): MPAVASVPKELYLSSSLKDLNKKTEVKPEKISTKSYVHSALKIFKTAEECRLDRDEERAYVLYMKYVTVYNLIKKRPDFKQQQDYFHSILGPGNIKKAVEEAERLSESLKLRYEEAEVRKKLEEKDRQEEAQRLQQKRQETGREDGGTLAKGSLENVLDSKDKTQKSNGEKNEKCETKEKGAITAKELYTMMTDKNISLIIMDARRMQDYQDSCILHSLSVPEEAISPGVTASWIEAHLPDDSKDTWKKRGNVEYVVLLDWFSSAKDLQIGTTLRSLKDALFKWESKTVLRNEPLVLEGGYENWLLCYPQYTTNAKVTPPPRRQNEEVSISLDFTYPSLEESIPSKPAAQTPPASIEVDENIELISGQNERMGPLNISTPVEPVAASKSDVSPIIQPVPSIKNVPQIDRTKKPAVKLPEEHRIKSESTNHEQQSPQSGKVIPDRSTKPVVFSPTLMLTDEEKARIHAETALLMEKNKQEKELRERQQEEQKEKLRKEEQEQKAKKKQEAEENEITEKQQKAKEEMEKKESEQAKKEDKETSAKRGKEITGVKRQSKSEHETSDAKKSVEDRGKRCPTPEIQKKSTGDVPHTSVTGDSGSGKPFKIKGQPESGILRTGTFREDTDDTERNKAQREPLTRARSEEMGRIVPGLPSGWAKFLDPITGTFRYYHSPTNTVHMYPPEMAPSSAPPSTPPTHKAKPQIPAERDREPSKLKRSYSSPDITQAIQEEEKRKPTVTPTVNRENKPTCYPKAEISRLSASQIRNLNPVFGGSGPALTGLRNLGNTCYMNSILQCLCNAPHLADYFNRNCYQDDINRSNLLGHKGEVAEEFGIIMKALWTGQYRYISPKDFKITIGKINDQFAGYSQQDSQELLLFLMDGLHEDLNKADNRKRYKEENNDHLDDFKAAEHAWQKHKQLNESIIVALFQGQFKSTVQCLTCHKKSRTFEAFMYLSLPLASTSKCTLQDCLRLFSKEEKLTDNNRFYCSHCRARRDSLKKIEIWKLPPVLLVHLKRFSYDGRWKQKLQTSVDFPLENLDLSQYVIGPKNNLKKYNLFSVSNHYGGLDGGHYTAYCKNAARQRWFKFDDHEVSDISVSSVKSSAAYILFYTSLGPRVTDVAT
USP17 inh = human USP17-like deubiquitinase inhibition; 6.5% of 47,000 active; purified USP17, Ub-rhodamine cleavage fluorescence, 3 h; A8MUK1; inhibition, % at 50 µM
USP28 inh = blocks human USP28 ubiquitin-rhodamine cleavage; Q96RU2; purified USP28, Ub-rhodamine cleavage fluorescence, 30 min; inhibition, % at 25 µM; 3% of 47,000 active; AID 1645857
Numbers without * were called inactive; . = no result shown. Most compounds without a hit are left out; they make up all but 14% or so of the library. No stated cut-off is given here; in the data, active means inhibition above about 30%; inactive means the rest.

SMILES | USP30 inh | USP10 inh | USP8 inh | USP17 inh | USP28 inh
Cc1ccc(-n2nc(C)c3c2NC(=O)CC3C(=O)c2cc3ccccc3o2)cc1 (configuration not stated) | 6 | 33* | 24 | 8 | 4
Cc1cccc(-c2noc(-c3nn(-c4cccc(C)c4)ccc3=O)n2)c1 | -14 | 5 | 5 | 10 | -4
CC(=O)Nc1ccc(NC(=O)c2ccccc2-c2nc(-c3cccc(C)c3)no2)cc1 | -36 | -1 | -66 | -14 | -20
O=C(Cc1cc(-c2ccccc2)on1)NCc1ccc(Cl)cc1 | 16 | 12 | 36* | 4 | 1
COc1ccc(OC)c2sc(N(Cc3ccncc3)C(=O)c3ccco3)nc12 | 43* | -1 | 16 | 24 | 18
Cc1nc2nc(SCc3nc4ccccc4n3C)[nH]c2cc1Br | -178 | -3 | -15 | 53* | -26
CCc1ccc(NC(=O)N2CCCC2c2c(C)noc2C)cc1 (configuration not stated) | 12 | 0 | 17 | 12 | 11
Cc1ccccc1CNC(=O)C1CCN(c2cnc(N3CCOCC3)nc2)CC1 | -12 | -4 | -29 | -11 | -4
CCc1[nH]c(=O)cc2cc(OC)c(OC)cc12 | 82* | 79* | 91* | 94* | 97*
Cc1cc(C(=O)Nc2nc3c(s2)CN(C(=O)/C=C/c2ccco2)CC3)no1 | -77 | -9 | -10 | 35* | 20
O=C1CC(C(=O)Nc2ccccc2F)n2ncc(-c3ccccc3)c2N1 (configuration not stated) | 8 | 5 | 23 | 44* | 18
NS(=O)(=O)c1ccc(CCNC(=O)Cc2cc(-c3ccc(F)cc3)on2)cc1 | -12 | -3 | 48* | 8 | 2
CC(C)N1CCC(c2nnc3ccc(C(=O)NCc4cccnc4)cn23)C1 (configuration not stated) | -3 | -5 | -71 | -5 | 5
CS(=O)(=O)c1ccc(-c2noc(C3CCN(Cc4cccc(C#N)c4)CC3)n2)cc1 | -14 | -3 | -2 | -8 | -13
CCOC(=O)N1CCN(Cc2nnnn2-c2cccc(F)c2)CC1 | 34* | 1 | 4 | 17 | 11
COc1ccc(NC(=O)c2cccc3[nH]cc(CN4CCSCC4)c23)cc1 | 22 | 0 | 61* | 16 | 12
CC(C)(C)OC(=O)N1CCC[C@]2(CCC(=O)N2)[C@H]1c1ccc(F)cc1 | 31* | 1 | 25 | 12 | 14
C[C@]12C(=O)N(c3cccc(C(=O)NCCC4=CCCCC4)c3)C(=O)N1CCc1c2[nH]c2ccccc12 | 29 | 1 | -18 | 6 | 4
O=C(Nc1ccnn1Cc1ccccn1)c1cccnc1Sc1ccccc1 | 11 | 0 | -1 | 0 | 6
Cc1ccc(C2c3[nH]c4ccccc4c3C[C@H]3C(=O)N(c4ccccc4C(=O)NCC4CCCO4)C(=O)N23)cc1 (some centres not stated) | -171 | -9 | -20 | -41 | -23
NC(=O)C1CCN(C(=O)c2nnn(-c3ccccc3)n2)CC1 | 34* | 0 | 16 | 16 | 14
Cn1c(=O)n(Cc2ccccn2)c(=O)c2cnc(-c3ccc(Cl)cc3)nc21 | -16 | -5 | -16 | -1 | -3
Cc1ccccc1-c1nnc2sc(COc3ccc(Cl)cc3)nn12 | 80* | 26 | 31* | 68* | 53*
Cc1ccc(S(=O)(=O)N(C)c2nc3nc(C)c(Cl)c(C)n3n2)cc1 | 3 | 2 | 9 | 18 | 13
Cc1ccccc1NC(=O)c1ccn(COc2ccc(Cl)cc2)n1 | 19 | 6 | 19 | 19 | 59*
SMILES | USP30 inh | USP10 inh | USP8 inh | USP17 inh | USP28 inh
Cn1cc2c(n1)C(COc1cccnc1)CN(S(=O)(=O)C1CC1)C2 (configuration not stated) | -4 | 2 | -22 | -24 | -2
COC(=O)c1sccc1OCC(=O)c1sc(-c2ccccc2)nc1C | 12 | 8 | 13 | 4 | 8
O=C(O)c1cccnc1N1CCCC1c1ccccc1 (configuration not stated) | -16 | -2 | 47* | 4 | -7
CCCCOc1ccc(C(=O)Nc2c3c(nn2-c2ccccc2C)CSC3)cc1 | 25 | 24 | 29 | 46* | 19
O=C(c1cc(C2CC2)on1)N1CCc2ccccc2C1 | -33 | -4 | -4 | -5 | 0
O=C(/C=C/c1ccc(F)cc1)N1CCCc2ccccc21 | 16 | 4 | -4 | 2 | 9
O=C1c2c(O)cccc2C2(Oc3cccc4cccc(c34)O2)C2OC12 (configuration not stated) | 33* | 34* | 84* | 98* | 60*
COc1cccc(C(=O)Nc2cnc(-c3ccccc3)nc2)c1 | 1 | 1 | 3 | 4 | 4
Cc1cccc(Cn2cnc3c(nnn3Cc3ccccc3F)c2=O)c1 | -44 | 5 | 5 | 23 | 30*
Cc1ccc2nc(-c3cccc(-c4nc5ccc(C)cc5[nH]4)n3)[nH]c2c1 | -27 | -11 | 55* | 54* | -10
NS(=O)(=O)c1ccc(CNS(=O)(=O)/C=C/c2ccccc2)cc1 | 78* | 3 | 18 | 86* | 57*
CC(=O)N1C(=O)C2(Nc3ccccc3N2)c2cc(F)ccc21 | -14 | 1 | 13 | 4 | 5
O=C(c1ccccc1Cl)N1CCN(Cc2cc(=O)oc3cc(O)ccc23)CC1 | -2 | -2 | -6 | 6 | 0
CCc1cc(C2CCCN2C(=O)c2cc3nc(C4CC4)cc(C(F)(F)F)n3n2)on1 (configuration not stated) | 2 | -1 | -3 | 0 | 1
Cc1cc(C)c(NC(=O)CSc2nc3nccnc3c(=O)n2Cc2ccccc2Cl)c(C)c1 | -11 | 9 | -13 | 49* | 37*
COc1ccc(CN(Cc2nc(N)nc(Nc3ccccc3C)n2)C2CC2)cc1 | -20 | -3 | -7 | -13 | -8
O=C(Cc1ccc(Cl)cc1)Nc1ccc2nn(-c3ccc(F)cc3)nc2c1 | . | 20 | 3 | 45* | .
CC1(C)CC(=O)[C@]2(C)CC[C@]3(C)C(=CC[C@@H]4[C@@]5(C)CC[C@H](O)[C@](C)(CO)[C@@H]5CC[C@]43C)[C@@H]2C1 | -5 | -8 | -19 | -7 | -5
COc1ccc(C(=O)NC2(Cc3ccccc3)N=C3C(C)=CC=CN3C2=O)cc1 (configuration not stated) | 9 | 2 | 21 | 19 | 12
COc1cc2c(cc1NC(=O)c1ccc(-n3cnnn3)cc1)oc1ccccc12 | -6 | 14 | -1 | 53* | -6
Cc1cc(C(=O)C(=O)Nc2nnc(-c3cccnc3)s2)c(C)n1-c1ccccc1F | -342 | -6 | 37* | -28 | -67
Cc1nc2ccccn2c(=O)c1NC(=O)COc1ccc(Cl)cc1 | 14 | -1 | -1 | -4 | -8

Assay outcomes from PubChem.
